Shown are actives, neighbours in structure and some others; about 1.2% of the full set was active somewhere.
Shn3 3UTR inh: inhibitors of Schnurri-3 3'UTR reporter in osteoblasts; Clone20 osteoblast Shn3 3'UTR firefly luciferase, 24 h; inhibition, % at 12.5 µM; 0.52% of 360,000 active; AID 588674;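 active means mean inhibition of at least 75% with every replicate also reaching 75%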;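 further: 0% = median of neutral control wells and 100% = pilot-screen positive control compound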
LRH-1 inv ag: inverse agonists of human LRH-1 (NR5A2); O00482; HEK293T StAR-luciferase reporter, LRH-1 transfected, 24 h; inhibition, % at 3.6 µM; 0.13% of 360,000 active;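 active means inhibition above the mean inhibition of all tested compounds plus 3 SD, cut at about 73% in these data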;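 further: 0% = DMSO wells and 100% = reporter-only cells lacking LRH-1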
NCOA2 inhibitor: inhibits human steroid receptor coactivator 2; Q15596; HEK293 GAL4-SRC2 luciferase reporter, luminescence; inhibition, % at 9 µM; 0.17% of 370,000 active; AID 651957;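 active means inhibition above the mean inhibition of all tested compounds plus 3 SD, set per campaign, cut at about 52% in these data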;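 further: 0% = DMSO treated cells and 100% = cells given Gossypol at 36 µM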
NCOA1 inh: human NCOA1 inhibition; HEK293 GAL4-SRC1 luciferase reporter, luminescence; 0.12% of 360,000 active; AID 588354; Q15788; inhibition, % at 3.6 µM;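 active means inhibition above the campaign mean plus 3 SD, with each screening campaign given its own cutoff, cut at about 60% in these data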;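 further: 0% = DMSO treated cells and 100% = gossypol at 36 µM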
LMP1 NFkB inh: reduces LMP1-driven NF-kappaB luciferase signal | 0.69% of 350,000 active | inhibition, % at 12.5 µM | LMP1-induced NF-kappaB luciferase reporter cells, luminescence; in the data active means inhibition above about 41%;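 further: 0% = neutral control wells and 100% = reference inhibitor control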
SRC3 inh: human NCOA3 inhibition; 0.17% of 360,000 active; inhibition, % at 3.6 µM; Q9Y6Q9; HEK293 GAL4-SRC3 luciferase reporter, luminescence;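 active means inhibition above a per-campaign cutoff, the mean of all compounds plus 3 SD, cut at about 60% in these data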;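 further: 0% = DMSO-treated cells and 100% = gossypol-treated cells at 36 µM; higher means less SRC3-driven luciferase light from the GAL4 reporter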
Target sequence (Q9Y6Q9 whole entry, looked up, the tested form may be a part): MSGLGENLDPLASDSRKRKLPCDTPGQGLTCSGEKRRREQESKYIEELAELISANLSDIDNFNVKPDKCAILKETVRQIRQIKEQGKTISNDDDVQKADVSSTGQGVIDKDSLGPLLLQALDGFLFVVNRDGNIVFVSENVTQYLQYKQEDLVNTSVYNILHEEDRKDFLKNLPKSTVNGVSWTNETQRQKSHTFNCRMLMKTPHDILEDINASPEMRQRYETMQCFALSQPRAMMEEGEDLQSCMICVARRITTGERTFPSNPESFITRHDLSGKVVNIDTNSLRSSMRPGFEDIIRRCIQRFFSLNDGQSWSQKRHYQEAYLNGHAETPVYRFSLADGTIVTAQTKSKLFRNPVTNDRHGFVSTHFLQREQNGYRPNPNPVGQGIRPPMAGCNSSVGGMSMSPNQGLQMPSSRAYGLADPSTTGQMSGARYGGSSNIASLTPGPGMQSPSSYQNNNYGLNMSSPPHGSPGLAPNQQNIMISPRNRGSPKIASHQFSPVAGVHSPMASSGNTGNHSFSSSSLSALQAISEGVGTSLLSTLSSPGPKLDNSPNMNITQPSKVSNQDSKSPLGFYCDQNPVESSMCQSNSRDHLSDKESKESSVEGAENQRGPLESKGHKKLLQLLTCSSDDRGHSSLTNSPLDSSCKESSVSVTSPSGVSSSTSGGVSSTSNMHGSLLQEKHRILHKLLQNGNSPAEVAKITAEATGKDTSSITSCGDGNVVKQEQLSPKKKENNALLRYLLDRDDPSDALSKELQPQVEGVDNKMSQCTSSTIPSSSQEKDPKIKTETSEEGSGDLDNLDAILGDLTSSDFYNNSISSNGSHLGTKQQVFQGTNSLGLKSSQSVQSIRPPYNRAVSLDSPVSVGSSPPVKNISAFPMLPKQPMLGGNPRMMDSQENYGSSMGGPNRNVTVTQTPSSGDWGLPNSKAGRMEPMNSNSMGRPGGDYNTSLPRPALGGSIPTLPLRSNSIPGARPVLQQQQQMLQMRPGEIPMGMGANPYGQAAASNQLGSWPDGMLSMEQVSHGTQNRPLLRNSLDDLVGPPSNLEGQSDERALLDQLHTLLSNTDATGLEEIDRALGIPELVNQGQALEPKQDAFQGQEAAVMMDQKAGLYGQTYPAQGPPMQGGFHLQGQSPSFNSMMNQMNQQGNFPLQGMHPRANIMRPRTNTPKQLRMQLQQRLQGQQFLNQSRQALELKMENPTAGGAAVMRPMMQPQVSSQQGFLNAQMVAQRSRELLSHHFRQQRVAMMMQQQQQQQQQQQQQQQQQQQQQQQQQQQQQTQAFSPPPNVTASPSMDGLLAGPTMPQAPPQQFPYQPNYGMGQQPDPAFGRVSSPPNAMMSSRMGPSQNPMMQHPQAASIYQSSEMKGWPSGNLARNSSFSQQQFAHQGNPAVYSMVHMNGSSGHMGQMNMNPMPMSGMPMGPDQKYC
The depositor's hits bear a star; ? = inconclusive; . = no result given.

SMILES | Shn3 3UTR inh | LRH-1 inv ag | NCOA2 inhibitor | NCOA1 inh | LMP1 NFkB inh | SRC3 inh
Cc1ccc2nc(-c3cccc(SC4CCCCC4)c3)c(NCc3ccccc3)n2c1 | 82 | 25 | -5 | -2 | 2 | -5
C/C(=N\NC(=O)c1cc(-c2cccs2)nc2ccccc12)c1ccccn1 | 94* | 20 | -1 | 14 | 72* | -7
COC(=O)C1=C(C)N(Cc2ccc(C(F)(F)F)cc2)C(=NCc2ccccc2C(F)(F)F)NC1c1cccc(Cl)c1 (stereo unspecified) | . | . | -8 | . | . | .
O=C(OCc1ccccc1)c1ccc(NCc2cc(O)ccc2O)cc1 | 99* | 37 | 83* | -34 | -36 | 40
CC1C/C(=C/c2ccncc2)C(=O)/C(=C/c2ccncc2)C1 (stereo unspecified) | 80 | 45 | 74* | -303 | 92* | -24
CCN(CC)C(=O)CC[C@H]1CC[C@]2(CCCN(C(=O)c3ccc4ccccc4n3)C2)O1 | . | . | -24 | . | . | .
Nc1ccn([C@@H]2O[C@H](CO)[C@@H](O)C2O)c(=O)n1 (stereo partly specified) | 83 | 4 | 6 | 56 | 47* | 43
COc1cccc(/C=N/NC(=O)C(=O)Nc2ccccc2OC(F)(F)C(F)F)c1 | 3 | 7 | 2 | 14 | -5 | 19
CC(NC(=O)CCc1nnc(-c2ccc(-c3ccccc3)cc2)o1)c1nc2ccccc2[nH]1 (stereo unspecified) | 23 | 4 | 67* | -20 | 18 | -7
CSc1nnc(-c2ccco2)n1-c1ccccc1 | 89* | 7 | 20 | 4 | 2 | -5
Cc1cc(O)cc(O)c1/C=N/NC(=O)c1ccc2c(c1)OCCO2 | 91* | -37 | -40 | 7 | 31 | -6
CCN(CC)S(=O)(=O)c1ccc(N/N=C/c2ccc(O)cc2O)nc1 | ? | 40 | 31 | 46 | 57* | 68*
O=c1c2ccccc2n(Cc2ccno2)n1[C@@H](Cc1ccccc1)Cn1cc(C2CCCC2)nn1 | . | . | 11 | . | . | .
CN(C)c1ncnc2c1ccn2C1OC(CO)C(O)C1O (stereo unspecified) | 88* | -63 | -35 | 10 | 7 | -60
CC(C)c1ccc(NC(=O)Nc2nc(C(C)N)cs2)cc1 (stereo unspecified) | -12 | -1 | -26 | 13 | . | 11
Cc1ccccc1NC(=S)N(Cc1ccccn1)Cc1ccccc1Cl | -7 | -3 | -10 | -5 | -6 | 8
O=S1(=O)C=C(Sc2nnc(-c3ccccc3)o2)c2ccccc21 | 98* | 15 | . | -29 | 8 | 19
CCOC(=O)CC[C@H]1CC[C@]2(CCCN(C(=O)c3ccc4ccccc4n3)C2)O1 | . | . | -20 | . | . | .
O=C(Nc1ccc([N+](=O)[O-])cc1)C(=O)Nc1cccc(C(=O)O)c1 | 86* | -209 | -22 | -133 | 90* | -83
CCOC(=O)c1sc(N(Cc2ccccc2)C(=O)COC(=O)c2ccccc2O)nc1C | -5 | -3 | -21 | -20 | 9 | -31
Cc1nn(-c2ccccc2)c(Cl)c1CN(C(=O)CCl)c1ccc(Cl)cc1 | 96* | -5 | 4 | -16 | 7 | 13
CC1(C)CC(NS(=O)(=O)c2ccc(S(N)(=O)=O)cc2)CC(C)(C)N1 | 7 | -2 | -26 | 6 | -14 | -5
COc1ccc(Cn2c(O)c(C=Nc3ccccc3C(=O)O)c3ccccc3c2=O)cc1 | -1 | -9 | -3 | -4 | 44* | 18
COc1ccccc1NC(=O)OC1CC2CC1[C@H]1CCCCN1[C@H]2C (stereo partly specified) | . | . | -10 | . | . | .
CC(C)C(=O)NC(c1ccco1)c1ccc2cccnc2c1O (stereo unspecified) | 81 | 38 | 34 | 11 | 21 | 45
SMILES | Shn3 3UTR inh | LRH-1 inv ag | NCOA2 inhibitor | NCOA1 inh | LMP1 NFkB inh | SRC3 inh
O=C(NC1CCCCC1)C(c1cccnc1)N(C(=O)CCl)c1ccccc1Cl (stereo unspecified) | -14 | 58 | 59* | 51 | 63* | 59
CCOC(=O)/C(=C\c1ccc(N2CCC(c3ccccc3)=N2)cc1)C(C)=O | -12 | 10 | -41 | -30 | 88* | -39
C=CCN(CC#Cc1ccc(C(F)(F)F)cc1)Cc1ccc(OC)cc1OC | . | . | 19 | . | . | .
CC(COc1cc(F)cc(F)c1)CN1CCC(C(O)(c2ccccc2)c2ccccc2)CC1 (stereo unspecified) | . | . | 9 | . | . | .
CC(=O)N1CCN(c2ccc(N3CCN(Cc4ccccc4)[C@H](C)C3)c(C)c2)[C@H](C)C1 | . | . | 14 | . | . | .
COC(=O)c1cccc(Cn2ccc3ccc(-c4ccc5ccn(C(=O)c6ccccc6OC)c5c4)cc32)c1 | . | . | -5 | . | . | .
O=C(CCCN1C(=O)/C(=C/c2ccccc2Cl)SC1=S)Nc1ccccn1 | 24 | 30 | 69* | 20 | 17 | 15
CCCCCCCCCCOC(=O)Cn1c(COc2ccccc2OC)[n+](C)c2ccccc21 | 89* | 22 | -26 | 15 | 33 | 11
COc1ccc(CN(C)C(=O)c2ccc(OCC(=O)Nc3cccc(C(F)(F)F)c3)c(OC)c2)c(OC)c1 | -22 | 12 | 17 | 7 | 31 | 29
Cc1ccc(NC(=O)c2cc(S(=O)(=O)NCCC3=CCCCC3)ccc2F)cc1F | 92* | 28 | 21 | 22 | 7 | 27
COC(=O)[C@]12C[C@H](CC(=O)NCCCN3CCCC3=O)C(=O)N(CCc3ccc(OC)c(OC)c3)C1=C[C@H](C(C)(C)C)O[C@@H]2C | . | . | -13 | . | . | .
CCOC(=O)c1c(NC(=O)C2c3ccccc3Oc3ccccc32)sc(C(C)=O)c1C | 89* | -10 | -7 | -8 | -1 | 13
O=C(N/N=C/c1cc([N+](=O)[O-])ccc1O)c1cc(-c2ccccc2)nc2ccccc12 | 88* | 9 | -3 | 19 | 4 | 20
Cc1ccc(C)c(NC(=O)CN2C(=O)CCSc3ccccc32)c1 | . | . | 0 | . | . | .
CCn1c(/C=C/Nc2ccccc2)[n+](CC)c2cc(Cl)c(Cl)cc21 | 88* | 21 | 4 | 7 | -15 | 11
COC(=O)C1CN(Cc2cn(CCC3OCCO3)nn2)CCS(=O)(=O)N1Cc1ccc(OC)cc1 (stereo unspecified) | . | . | 4 | . | . | .
CCC(C(=O)Nc1c(C)cccc1C)n1c(-c2ccc(=O)[nH]c2)nc2ccccc21 (stereo unspecified) | . | 7 | -5 | . | . | .
CCSC1=N/C(=C\c2cccnc2)C(=O)N1c1ccccc1 | 3 | 27 | 23 | -19 | -7 | 13
Fc1ccc(-c2nn(-c3ccccc3)cc2CNCc2ccccc2)cc1 | -2 | -19 | 2 | 6 | -9 | -7
O=C(Nc1nc2cc3c(cc2s1)OCCO3)c1ccco1 | 53 | 11 | 59* | 0 | 68* | 11
NC(=Nc1cccc(F)c1)NC(=O)OCc1ccccc1 | . | . | -49 | . | . | .
COc1ccc2c(c1)[C@@]1(NCCc3c1[nH]c1ccc(OC)cc31)C(=O)N2 | . | . | -9 | . | . | .
